Screening results as filed in PubChem.
HIF-2a block = blocks HIF-2a reporter activity; 786-0 RCC cells HIF-2a reporter, luciferase luminescence, overnight; inhibition, % at 18.8 µM; 360,000 tested, 0.72% active;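 active = inhibition of the luminescence signal of 40% or more relative to plate controls, in a single-dose primary screen at 18.75 µM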
Peg3 prom inh = inhibitors of Peg3 promoter; HeLa PEG-Prom luciferase reporter, luminescence, overnight; inhibition, % at 20 µM; 360,000 tested, 1.7% active;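 active = inhibition of at least 50% at 20 µM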
KKLEB cytotox = CF airway cell cytotoxicity counter-screen; KKLEB CF airway cells viability, ATPlite luminescence, overnight; active compounds read low; cells stimulated with P. aeruginosa culture filtrate; activity change (cytotoxicity), % at 5 µM; 360,000 tested, 0.36% active;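 active = corrected activity change at or below -50% at 5 µM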
MITF TRPM1 inh = inhibitors of MITF-driven TRPM1 promoter in melanoma cells | AID 488899 | SK-MEL-5 TRPM1 promoter luciferase, 24 h | inhibition, % at 12.5 µM | 330,000 tested, 0.83% active;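 active = mean inhibition across replicates of 60% or more, whatever share of single replicates reaches that level; inconclusive = some that reach 60%, reason not given; inactive = mean inhibition across replicates below 60%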
CF NFkB block = inhibitors of cystic fibrosis induced NF-kB; 360,000 tested, 0.86% active; inhibition, % at 5 µM; AID 588850; KKLEB NF-kB-GFP reporter, PAF-induced, GFP fluorescence overnight;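 active = at least 50% inhibition at 5 µM, scaled per plate between neutral and stimulator controls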;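 note: PAF is a Pseudomonas aeruginosa culture filtrate used as stimulus; plate controls were PAF-stimulated DMSO wells for no effect and unstimulated DMSO wells for full effect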
ABHD5 PLIN5 PPI = inhibitors of human ABHD5-perilipin-5 interaction | Split G. princeps luciferase complementation, luminescence, 4 h | Q00G26+Q8WTS1 | inhibition, % at 4 µM | 360,000 tested, 0.78% active | AID 602281;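 active = inhibition above the mean inhibition across every tested compound plus 3 SD, cut at about 22% in these data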;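 note: 0% = DMSO only wells and the 100% control is not disclosed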
Mdm2 MdmX conf = confirmation of inhibitors of human Mdm2/MdmX interaction, set 2 | 740 tested, 99% active | SaOS-2 split-luciferase Mdm2/MdmX complementation, luminescence | AID 504601 | shares compounds with HIF-2a block | inhibition, % at 8 µM;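 active = mean inhibition of the luminescence signal across two replicates at or above 26 percent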
Target sequence (O15151 whole entry, looked up): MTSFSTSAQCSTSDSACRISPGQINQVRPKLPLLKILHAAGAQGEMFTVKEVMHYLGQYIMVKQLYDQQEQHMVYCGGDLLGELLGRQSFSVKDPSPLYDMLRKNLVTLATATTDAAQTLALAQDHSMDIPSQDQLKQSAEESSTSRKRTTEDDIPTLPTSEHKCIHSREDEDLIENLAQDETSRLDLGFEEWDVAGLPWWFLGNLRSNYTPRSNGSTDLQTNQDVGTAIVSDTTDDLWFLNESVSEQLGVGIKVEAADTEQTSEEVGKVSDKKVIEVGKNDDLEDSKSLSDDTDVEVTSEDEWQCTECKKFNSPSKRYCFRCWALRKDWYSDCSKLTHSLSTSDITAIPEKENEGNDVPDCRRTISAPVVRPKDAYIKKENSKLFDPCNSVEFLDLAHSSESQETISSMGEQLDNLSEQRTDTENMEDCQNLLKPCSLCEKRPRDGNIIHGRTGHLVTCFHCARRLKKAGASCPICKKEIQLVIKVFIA
Target sequence (Q00987 whole entry, looked up): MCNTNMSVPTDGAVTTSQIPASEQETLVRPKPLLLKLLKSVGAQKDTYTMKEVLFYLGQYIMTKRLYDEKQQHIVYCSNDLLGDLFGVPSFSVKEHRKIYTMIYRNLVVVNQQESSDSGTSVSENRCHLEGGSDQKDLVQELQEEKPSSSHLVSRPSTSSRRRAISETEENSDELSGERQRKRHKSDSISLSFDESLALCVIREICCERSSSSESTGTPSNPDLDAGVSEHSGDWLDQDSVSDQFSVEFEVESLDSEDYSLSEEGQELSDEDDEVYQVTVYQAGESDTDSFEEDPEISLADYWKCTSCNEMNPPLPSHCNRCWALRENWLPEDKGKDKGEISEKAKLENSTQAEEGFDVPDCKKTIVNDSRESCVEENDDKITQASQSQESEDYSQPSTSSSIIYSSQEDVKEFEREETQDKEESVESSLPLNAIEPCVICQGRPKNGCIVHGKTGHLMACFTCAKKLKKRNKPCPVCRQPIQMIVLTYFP
HIF-2a inh conf = HIF-2a inhibition, single concentration confirmation; 1,800 tested, 56% active; inhibition, % at 18.8 µM; AID 651580; shares compounds with HIF-2a block; 786-0 RCC cells, HIF-2a luciferase reporter luminescence, overnight;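 active = mean inhibition across four replicates of at least 40 percent at the single tested concentration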
HIF-1a cs = inhibits HIF-1a reporter, a counter-screen for HIF-2a inhibitors | 1,800 tested, 72% active | inhibition, % at 18.8 µM | MiaPaCa-2 HIF-1a luciferase reporter, desferoxamine, overnight | shares compounds with HIF-2a block | AID 651589;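 active = mean inhibition of the reporter signal across four replicates at the single tested dose of 50% or more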
An asterisk follows results filed as active; u = inconclusive; x = not tested or not shown. Rows were chosen to be rich in hits. Some 3.1% of all compounds tested hit in one or more screens of this group.

SMILES	HIF-2a block	Peg3 prom inh	KKLEB cytotox	MITF TRPM1 inh	CF NFkB block	ABHD5 PLIN5 PPI	HIF-2a inh conf	HIF-1a cs	others
Cc1ccc(CN2CCC(C(=O)Nc3cccc(-c4cccc(F)c4)c3)CC2)o1	15	12	7	-1	-3	11	x	x
CCCCCCCCCCCCCCCC[N+](C)(C)CCl	54*	100*	-33	-3	41	6	39	75*
CCOc1cc(/C=C2\C(=O)N(CCc3ccc(OC)c(OC)c3)C(C)=C2C(=O)OC)ccc1O	15	18	-16	6	-8	21	x	x
FC(F)(F)c1cnc(NNC(=S)Nc2ccccc2)c(Cl)c1	45*	23	8	x	-2	-2	61*	13
c1csc(C2=Nn3c(nnc3-c3ccncc3)SC2)c1	-1	-12	-16	-13	66*	-1	x	x	Mdm2 MdmX conf=93*
CC(C)(C)[C@H](N)C(=O)N[C@H]1CCC2C3CC=C4C[C@@H](O)CC[C@]4(C)C3CC[C@@]21C (stereo not given in full)	94*	96*	-68*	76*	-28	1	7	105*	Mdm2 MdmX conf=103*
COc1ccccc1N1C(=O)C=C(Sc2nc(C)cc(C)n2)C1=O	58*	87*	6	x	-5	11	63*	-13
Cn1c(=O)n(C)c2cc(NC(=O)CCl)ccc21	51*	-42	-3	29	-80	0	23	81*
COc1ccc(C(=O)/C=C/C(=O)N(CC(=O)NC2CCCCC2)Cc2ccccc2OC)c(O)c1	81*	104*	-63*	103*	87*	3	89*	105*
Cc1cc(OCc2cc(C(=O)NCc3csc(C(C)C)n3)no2)cc(C)c1Cl	-31	15	-13	-1	0	-13	x	x
O=C(c1ccccc1)N1CCSC1=S	1	-4	1	-2	1	4	x	x
CC(C)C(=O)N1CCN(c2ccc(NC(=O)c3ccc4c(c3)OCCO4)cc2)CC1	42*	-23	-4	11	14	0	-2	-4
CCN(c1ccccc1)S(=O)(=O)c1cccc(C(=O)Nc2ccc(C)cn2)c1	9	16	0	1	-1	1	x	x
CCNC(=O)NC(=O)C(C)OC(=O)CCCSc1nc2ccccc2s1 (stereo not given)	68*	14	-3	38	-23	0	86*	68*
CCOc1cc(C(=O)N2CCN(c3ccccn3)CC2)cc(OCC)c1OCC	12	19	1	-1	-12	0	x	x
CC(=O)c1c(C)oc2ccc(N(C(C)=O)S(=O)(=O)c3ccc(Cl)c([N+](=O)[O-])c3)cc12	69*	104*	-9	65*	42	-4	-1	107*
Nc1c(C(=O)N2CCOCC2)sc2nc3c(cc12)CCCC3	46*	36	-11	55	6	0	47*	32
CCOCCn1ccc2c(OCC(=O)Nc3cc(OC)ccc3OC)cccc2c1=O	0	46	-8	2	10	14	x	x
CC1CCc2c(sc(NC(=O)CSc3ncn[nH]3)c2C#N)C1 (stereo not given)	91*	38	-4	62*	3	0	95*	90*
CC(C)(C)n1nc(-c2ccc(F)cc2)c2c(N)ncnc21	43*	47	-8	-24	31	-1	45*	22
Nc1nc2c(ncn2[C@@H]2O[C@H](CNC(=O)[C@H](N)Cc3cncn3COCc3ccccc3)[C@@H](O)[C@H]2O)c(=O)[nH]1	11	13	-10	x	6	-3	x	x
C/C(CC(=O)Nc1c(C)cc(C)cc1C)=N\NC(=O)OC(C)(C)C	10	4	-4	5	10	-1	x	x
COC(=O)c1c(NC(=O)Cc2ccccc2)sc2c1CCN(C(C)C)C2	-31	0	20	x	-18	1	x	x
COc1ccccc1-c1cn[nH]c1-c1ccc(OCc2ccccc2)cc1O	23	35	8	3	5	-7	x	x
Cc1ccc(Nc2c(-c3ccccn3)nc3ccc(C)cn23)cc1	-42	12	-14	70*	13	0	x	x	Mdm2 MdmX conf=86*
SMILES	HIF-2a block	Peg3 prom inh	KKLEB cytotox	MITF TRPM1 inh	CF NFkB block	ABHD5 PLIN5 PPI	HIF-2a inh conf	HIF-1a cs	others
C#CC(=O)N(c1ccc(OC)c(OC)c1)C(C(=O)NC1CCCC1)c1cccs1 (stereo not given)	87*	103*	-100*	96*	101*	20	100*	105*	Mdm2 MdmX conf=102*
O=C(c1c[nH]c(C(=O)C(Cl)(Cl)Cl)c1)c1ccc(F)cc1F	-5	38	8	7	2	0	x	x
CC1=C/C(=N\OS(=O)(=O)c2ccccc2)C(C)=CC1=O	65*	106*	-13	34	-7	7	x	x	Mdm2 MdmX conf=103*
Cn1nc([N+](=O)[O-])nc1Sc1nnc(-c2ccccc2)o1	31	29	-13	12	28	6	x	x	Mdm2 MdmX conf=75*
CC(C)(C)C(=O)/C(=C/c1ccc(Cl)cc1)n1cncn1	93*	105*	-23	94*	48	21	88*	98*
C/C(=N\NC(=S)Nc1cc(S(=O)(=O)N2CCOCC2)ccc1Cl)c1ccccc1F	70*	53*	0	27	15	-7	25	87*
CCOc1ccc(OCc2cccc(C(=O)N/N=C/c3cccnc3)c2)cc1	71*	-71	1	57	-7	-14	90*	-53
O=C(NC(=S)NCc1ccccc1)c1cccc(Cl)c1	-28	-13	2	1	-2	-3	x	x
C#CCOCCOCCOCCNc1nc(N2CCN(C(=O)CCCCCCCCCCNC(=O)Cn3cc(CCCCCN)nn3)CC2)nc(N2CCN(C(=O)CCCCCCCCCCNC(=O)[C@@H](CCC(=O)O)n3cc(CCCCCN)nn3)CC2)n1	-12	-42	-2	-6	-7	22	x	x
O=c1c2ccccc2cnn1CCOc1ccccc1	54*	44	3	58	-27	-4	64*	71*
Cc1cc(S(=O)(=O)N2CCOCC2)ccc1OCC(=O)NCc1ccco1	14	9	14	-9	3	0	x	x
CCOc1cc(NC(=O)CCl)c(OCC)cc1NC(=O)CCl	23	50*	-31	76*	18	-3	x	x	Mdm2 MdmX conf=103*
O=C(CN1C(=O)C2CC=CCC2C1=O)Nc1ccc(Br)cc1 (stereo not given)	-1	3	8	4	5	-1	x	x
CC1(C(=O)Nc2ccc3c(c2)OCO3)Cc2c(-c3cccc(C(F)(F)F)c3)ccnc2O1 (stereo not given)	-2	5	-22	x	31	-3	x	x
Cc1nnc(SCC(=O)NC2CCCCC2)s1	-3	0	-3	8	0	-2	x	x
CCOc1ccc(C(=O)CSCCC(=O)O)cc1	78*	5	0	27	9	-2	82*	61*
N#Cc1c(NC(=O)CCCC(=O)O)sc2c1CCCCC2	63*	-157	-8	31	-9	-15	67*	18
COc1ccc(-n2nc3c(N4CCC(C(=O)NCCc5ccco5)CC4)nnc(C)c3c2C)cc1	7	10	2	38	0	17	x	x
